Compound activity (PubChem BioAssay)
NadD inh: NadD (S. aureus) enzyme inhibition; purified NadD enzyme, colorimetric absorbance read-out; 360,000 compounds, 0.78% hits; AID 602399; inhibition, % at 20 µM; in the data active = inhibition above about 26%
CRFR2-BP antag: antagonists of CRF-binding protein/CRF-R2 receptor complex | HEK293 CRF-R2/CRF-BP, CRF-induced calcium fluorescence | inhibition, % at 11.8 µM | 350,000 compounds, 0.59% hits;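 active = inhibition of the ligand-induced calcium signal above about 50% at the single tested concentration, limit read from the data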
Myeloid diff 2: myeloid differentiation induction | 360,000 compounds, 1% hits | calls only at 10 µM | ER-HoxA9 myeloid progenitors, lysozyme-GFP differentiation, flow cytometry | AID 624256;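 active = normalized GFP-positive differentiation at or above the plate's own cutoff, the solvent-only control mean plus 3 SD; inconclusive = no clear call, values can overlap the other calls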;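 note: cells exposed to compound for four days before flow analysis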
FAS TE block: blocks the thioesterase domain of human fatty acid synthase | P49327 | recombinant FAS-TE, OMFH fluorogenic substrate, fluorescence endpoint | inhibition, % at 15 µM | 360,000 compounds, 0.67% hits | AID 602261;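 active = compounds whose normalised, plate-corrected inhibition of enzyme fluorescence in the single-dose primary screen is 50% or more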;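 note: 0% = DMSO with enzyme and 100% = substrate without enzyme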
NRP1-CendR mod: NRP-1/CendR interaction modulation. O14786. FAM-RPARPAR peptide binding to NRP-1, fluorescence polarization. inhibition, % at 25 µM. 360,000 compounds, 0.85% hits;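 active = inhibition or corrected inhibition above about 18%, plus a signal ratio from 0.5 to 1.5, limit read from the data, passing the limit was not always enough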
NadD inh conf: confirmation of Staphylococcus aureus NadD inhibitors | purified S. aureus NadD, colorimetric enzyme assay | 2,000 compounds, 13% hits | AID 624309 | shares compounds with NadD inh | inhibition, % at 20 µM; in the data active = inhibition mostly above about 42%, no sharp cut-off; inactive = mostly below about 42%
* marks the source's active call; other numbers are inactive results. Compounds with a hit are over-represented: about 3.6% of the library has one in this group of screens.

Results for COc1ccc(NC(=O)c2cccc3c(-c4cnn(C)c4)coc23)cc1 ?
NadD inh: -7; Myeloid diff 2: inactive; FAS TE block: 6; NRP1-CendR mod: -17

What do the screens show for `Cc1cccc(NC(=O)c2nc[nH]c2C(=O)NCCCCNC(=O)c2[nH]cnc2C(=O)Nc2cccc(C)c2)c1`?
NadD inh: 37*; CRFR2-BP antag: -2; Myeloid diff 2: inactive; FAS TE block: -1; NRP1-CendR mod: -3; NadD inh conf: 11

How did C=CCSc1nc(C)cc(C(=O)OCC)c1C#N do in these assays?
NadD inh: -2; CRFR2-BP antag: 12; Myeloid diff 2: inactive; FAS TE block: 24; NRP1-CendR mod: -6

Results for CCOc1ccc(C(=O)Nc2cc(-c3nc4ccccc4[nH]3)ccc2Cl)cc1[N+](=O)[O-] ?
NadD inh: 34*; CRFR2-BP antag: 15; Myeloid diff 2: inactive; FAS TE block: 20; NRP1-CendR mod: -6; NadD inh conf: 13

Results for Cc1cc(CNC(=O)c2cccc3c2C(=O)c2ccc(-c4ccc(F)cc4OCc4ccccc4)cc2S3(=O)=O)c(C(F)(F)F)o1 ?
NadD inh: 52*; CRFR2-BP antag: -10; Myeloid diff 2: inactive; FAS TE block: 29; NRP1-CendR mod: -34; NadD inh conf: 39

Results for O=C1CCN(CCc2ccccc2)CCN1[C@H](CSc1ccc(Br)cc1)c1ccccc1 ?
NadD inh: 0; CRFR2-BP antag: 23; Myeloid diff 2: inactive; FAS TE block: 30; NRP1-CendR mod: 23

Results for COc1ccc(-n2c(C)cc(C(=O)COC(=O)Cc3n[nH]c(=O)c4ccccc34)c2C)cc1 ?
NadD inh: 6; CRFR2-BP antag: 27; Myeloid diff 2: inconclusive; FAS TE block: 9; NRP1-CendR mod: -12

Results for COc1ccccc1-n1c(SCC(=O)c2ccc(O)cc2O)nc2cc([N+](=O)[O-])ccc21 ?
NadD inh: 49*; CRFR2-BP antag: 9; Myeloid diff 2: inactive; FAS TE block: 25; NRP1-CendR mod: -5; NadD inh conf: 39

What do the screens show for `Cc1cc2nc(-c3cccc(Br)c3)c(Cc3cccc(Cl)c3)n2c(C)c1Br`?
NadD inh: 35*; Myeloid diff 2: inactive; FAS TE block: 26; NRP1-CendR mod: -19; NadD inh conf: 15

Results for Clc1ccc(C2=Nn3c(nnc3-c3cc(-c4ccccc4)n[nH]3)SC2)cc1 ?
NadD inh: 45*; CRFR2-BP antag: -77; Myeloid diff 2: inactive; FAS TE block: 20; NRP1-CendR mod: 7; NadD inh conf: 30

Results for COc1ccccc1/C=C1/SC(=O)N(CCC(=O)Nc2ccc(S(=O)(=O)Nc3nccs3)cc2)C1=O ?
NadD inh: 56*; CRFR2-BP antag: -14; Myeloid diff 2: inactive; FAS TE block: -2; NRP1-CendR mod: -13; NadD inh conf: 33

Results for COc1ccccc1Oc1c(C)oc2c(CN3CCOCC3)c(O)ccc2c1=O ?
NadD inh: -2; CRFR2-BP antag: -6; Myeloid diff 2: inactive; FAS TE block: -7; NRP1-CendR mod: 9

Results for Cc1cc(C)n(-c2ccc(C(=O)OCC(=O)Nc3ccc([N+](=O)[O-])cc3)cc2)n1 ?
NadD inh: 2; CRFR2-BP antag: 19; Myeloid diff 2: inactive; FAS TE block: 7; NRP1-CendR mod: 8

How did CCc1cccc2c1NC(=O)C21N2CCCC2C(C(=O)c2ccc3ccccc3c2)C12C(=O)Nc1ccccc12 (stereo not given) do in these assays?
NadD inh: 39*; CRFR2-BP antag: -58; Myeloid diff 2: inactive; FAS TE block: 28; NRP1-CendR mod: -6; NadD inh conf: 52*

Results for O=C(C[C@H]1C[C@H](C(=O)N2CCOCC2)[C@@]2(CCC3CCCC3)c3[nH]c4cc(-c5ccco5)ccc4c3CCN2C1=O)NCCC1=CCCCC1 ?
NadD inh: 29*; CRFR2-BP antag: -3; Myeloid diff 2: inactive; FAS TE block: 28; NRP1-CendR mod: -41; NadD inh conf: 13

How did Cc1cc(C)c(NC(=O)CSc2nc3ccc(NC(=O)CSc4nnnn4Cc4ccccc4)cc3s2)c(C)c1 do in these assays?
NadD inh: 47*; CRFR2-BP antag: 15; Myeloid diff 2: inactive; FAS TE block: 14; NRP1-CendR mod: 2; NadD inh conf: -3

How did Cc1ccc(O)c(C(=O)c2cnc3c(c2)c(-c2ccc(F)cc2)c(C#N)c(=O)n3C)c1 do in these assays?
NadD inh: 28*; CRFR2-BP antag: -6; Myeloid diff 2: inactive; FAS TE block: 41; NRP1-CendR mod: -15; NadD inh conf: 23

How did COc1ccc(Cc2nc3ccccc3c(=O)n2N)cc1OC do in these assays?
NadD inh: -6; CRFR2-BP antag: -21; Myeloid diff 2: inactive; FAS TE block: -6; NRP1-CendR mod: -3

What do the screens show for `N#Cc1c(NC(=O)CN2C(=O)c3ccccc3C2=O)oc(-c2ccccc2)c1-c1ccccc1`?
NadD inh: 33*; CRFR2-BP antag: 0; Myeloid diff 2: inactive; FAS TE block: 18; NRP1-CendR mod: 16; NadD inh conf: 15

Results for Cc1ccc(-c2nc3ccc(Br)cn3c2Cc2cccc(F)c2)cc1 ?
NadD inh: 31*; Myeloid diff 2: inactive; FAS TE block: 3; NRP1-CendR mod: -18; NadD inh conf: 6

What do the screens show for `O=C(COc1ccccc1)Nc1ccc(S(=O)(=O)N2CCCCCC2)cc1`?
NadD inh: -6; CRFR2-BP antag: -64; Myeloid diff 2: inactive; FAS TE block: 26; NRP1-CendR mod: -22

Results for O=C(Cn1cnc([N+](=O)[O-])c1)c1ccc(F)cc1 ?
NadD inh: -1; CRFR2-BP antag: -4; Myeloid diff 2: inactive; FAS TE block: -2; NRP1-CendR mod: 14

Results for O=C(Nc1ccc(N2CCCC2)cc1)C(c1ccccc1)c1ccccc1 ?
NadD inh: 37*; CRFR2-BP antag: 33; Myeloid diff 2: inactive; FAS TE block: -33; NRP1-CendR mod: -22; NadD inh conf: -7

How did CCOC(CNCc1cc(C)c2[nH]c3ccccc3c2c1C)OCC do in these assays?
NadD inh: -2; CRFR2-BP antag: -17; Myeloid diff 2: inactive; FAS TE block: 1; NRP1-CendR mod: 0

How did Cc1cccc(N=C2NC(=O)/C(=C/c3cccn3C)S2)c1 do in these assays?
NadD inh: -9; CRFR2-BP antag: -15; Myeloid diff 2: inactive; FAS TE block: -4; NRP1-CendR mod: -21

How did Cn1c(-c2ccc([N+](=O)[O-])cc2)nc2ccccc21 do in these assays?
NadD inh: 2; CRFR2-BP antag: 0; Myeloid diff 2: inactive; FAS TE block: 1; NRP1-CendR mod: 12

How did Cc1ccccc1-c1cc(C(=O)Nc2sc(C(=O)OC(C)C)c(C)c2C#N)c2ccccc2n1 do in these assays?
NadD inh: 74*; CRFR2-BP antag: 47; Myeloid diff 2: inactive; FAS TE block: 31; NRP1-CendR mod: -13; NadD inh conf: 27
